Among the test systems are SK-MEL-2 melanoma; EKVX NSCLC; SN12C renal; UO-31 renal; TK-10 renal; ACHN renal; CAKI-1 renal; A498 renal; CCRF-CEM leukemia; MOLT-4 leukemia; RPMI-8226 leukemia; OVCAR-8 ovarian; OVCAR-5 ovarian; OVCAR-4 ovarian; SK-OV-3 ovarian; IGROV1 ovarian; OVCAR-3 ovarian; HS 578T breast; NCI/ADR-RES ovarian.
Common to all, as to test: NCI-60 one-dose screen, 48 h (100 = growth as untreated, 0 = no growth, -100 = all killed)
Holding throughout (settings): 10 µM unless noted

Compounds without any hit were thinned out: in the full panel of roughly 83,000, 20% have a hit.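 Each cell line was grown in a 96-well plate and treated with one concentration of compound for 48 hours. Values below 10 were considered active.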 Unmarked numbers belong to inactive results. Calls of active or inactive are those of the source.

Consider `NC1=C(c2nn[nH]n2)C(c2ccccc2Cl)c2ccc3ccccc3c2O1` (stereo not given), for which the growth in the assay with SK-MEL-2 melanoma is 89.7%; in the assay on EKVX NSCLC it was 90.7%; with SN12C renal it was 84%; in the assay on UO-31 renal it was 60%; in the assay on TK-10 renal, 74.9%; with ACHN renal, 77.5%. In addition, the growth in the assay with CAKI-1 renal was 36.9%; with A498 renal, 48%; in the assay on CCRF-CEM leukemia, 77.5%; in the assay on MOLT-4 leukemia, 70.9%; in the assay with RPMI-8226 leukemia, 71.7%; with OVCAR-8 ovarian, 86%. Further, the growth was 109% in the assay with OVCAR-5 ovarian; 81.5% in the assay on OVCAR-4 ovarian; 86.2% in the assay with SK-OV-3 ovarian; 63.2% in the assay with IGROV1 ovarian; 69.6% with OVCAR-3 ovarian; 80.3% in the assay on HS 578T breast. Besides, in the assay with NCI/ADR-RES ovarian, the growth was 55.9%.
As for `COc1ccc(/C=N/Nc2cc(=O)[nH]c3ccc(C)cc23)cc1`, the growth was 81.7% with SK-MEL-2 melanoma; 82% with EKVX NSCLC; 88.3% in the assay on SN12C renal; 75.7% in the assay on UO-31 renal; 116% with TK-10 renal; 92.2% with ACHN renal. Also, the growth in the assay with CAKI-1 renal was 93.1%; in the assay on A498 renal, 87.8%; in the assay on CCRF-CEM leukemia, 88%; in the assay with MOLT-4 leukemia, 79%; in the assay on RPMI-8226 leukemia, 81.6%; in the assay on OVCAR-8 ovarian it was 95.6%. Also, the growth with OVCAR-5 ovarian is 98%; in the assay on OVCAR-4 ovarian it was 109%; in the assay with SK-OV-3 ovarian, 87.6%; in the assay on IGROV1 ovarian, 98.4%; in the assay on OVCAR-3 ovarian, 104%; in the assay on HS 578T breast, 88.3%. Further, the growth in the assay on NCI/ADR-RES ovarian was 94.9%.
For `CCN1C(=O)N(CC)C2Nn3c(s/c(=C4\C(=O)N(CC(C)C)c5ccccc54)c3=O)=NC21` (stereo not given), the growth in the assay with SK-MEL-2 melanoma was 66.4%; in the assay with EKVX NSCLC, 63.8%; in the assay with SN12C renal, 48.9%; with UO-31 renal, 49.8%; with TK-10 renal, 13.1%; with ACHN renal, 52.5%. Also, the growth in the assay with CAKI-1 renal was 34.1%; in the assay with A498 renal it was -6.38% (active); with CCRF-CEM leukemia, 42.6%; in the assay with MOLT-4 leukemia, 48.7%; in the assay with RPMI-8226 leukemia, 50.6%; with OVCAR-8 ovarian, 44.7%. Besides, the growth in the assay on OVCAR-5 ovarian is 52.5%; in the assay on OVCAR-4 ovarian, 56.5%; in the assay on SK-OV-3 ovarian, 56.2%; with IGROV1 ovarian it was 47.9%; in the assay on OVCAR-3 ovarian it was 21.5%; in the assay with HS 578T breast, 40.5%.
On to `N#C/C(=C\c1cccc2cnccc12)n1nnc2cccc(F)c21`, for which the growth was 52.8% with SK-MEL-2 melanoma; 24.9% in the assay with EKVX NSCLC; 17.7% with SN12C renal; 41.4% in the assay with UO-31 renal; 34.4% with TK-10 renal; 16.9% with ACHN renal. The growth is 41.5% with CAKI-1 renal; 67.7% in the assay with A498 renal; 17.6% in the assay with CCRF-CEM leukemia; 26.2% in the assay on MOLT-4 leukemia; 6.88% (active) in the assay with RPMI-8226 leukemia; 41.7% in the assay on OVCAR-8 ovarian. In addition, the growth in the assay with OVCAR-5 ovarian is 31.8%; in the assay on OVCAR-4 ovarian, 38.7%; with SK-OV-3 ovarian, 90.2%; in the assay with IGROV1 ovarian, 26.5%; in the assay on OVCAR-3 ovarian, 35.3%; in the assay on HS 578T breast, 47.1%.
For `Cc1cc(O)c(C2=NN(c3ccc(S(N)(=O)=O)cc3)C(c3ccccc3O)C2)cc1Cl` (stereo not given), the growth in the assay on SK-MEL-2 melanoma is 17.4%; in the assay on EKVX NSCLC, -2.37% (active); in the assay on SN12C renal it was 15.1%; with UO-31 renal, 9.61% (active); in the assay with TK-10 renal, 41.5%; in the assay on ACHN renal, 7.54% (active). Besides, the growth is -13.6% (active) in the assay on CAKI-1 renal; 20.6% in the assay with A498 renal; 12.9% in the assay with CCRF-CEM leukemia; -57.4% (active) with MOLT-4 leukemia; 15.4% in the assay with RPMI-8226 leukemia; 4.04% (active) in the assay with OVCAR-8 ovarian. For the same compound, the growth is -15.1% (active) in the assay with OVCAR-5 ovarian; 44% in the assay on OVCAR-4 ovarian; 34.1% with SK-OV-3 ovarian; 0.983% (active) in the assay with IGROV1 ovarian; -45.8% (active) in the assay on OVCAR-3 ovarian; 8.33% (active) with HS 578T breast. In the assay with NCI/ADR-RES ovarian, the growth was 1.92% (active).
On to `CCCCC1CCCC12NC(=O)NC2=O` (stereo not given), for which the growth is 100% in the assay with SK-MEL-2 melanoma; 107% in the assay on EKVX NSCLC; 96% in the assay on SN12C renal; 85.1% in the assay with UO-31 renal; 92.7% in the assay on TK-10 renal; 99.4% in the assay on ACHN renal. The growth in the assay on CAKI-1 renal is 107%; with A498 renal, 98.3%; in the assay with CCRF-CEM leukemia, 101%; in the assay with MOLT-4 leukemia, 122%; in the assay on RPMI-8226 leukemia, 101%; in the assay with OVCAR-8 ovarian, 113%. Further, the growth in the assay with OVCAR-5 ovarian is 88.2%; in the assay on OVCAR-4 ovarian, 106%; in the assay with SK-OV-3 ovarian, 110%; in the assay on IGROV1 ovarian, 88.8%; in the assay on OVCAR-3 ovarian it was 92.8%; in the assay on HS 578T breast, 112%. Also, in the assay on NCI/ADR-RES ovarian, the growth is 92.9%.
With `CC[C@H](C)C(=O)O[C@H]1CCC=C2C=C[C@H](C)[C@H](CC[C@@H]3CC=CC(=O)O3)[C@H]21`, the growth with SK-MEL-2 melanoma is 81.7%; with EKVX NSCLC, 110%; in the assay on SN12C renal it was 67.7%; in the assay with UO-31 renal, 71.8%; in the assay with TK-10 renal it was 105%; in the assay with ACHN renal it was 86.9%. Besides, the growth in the assay with CAKI-1 renal was 90.5%; in the assay with A498 renal, 97%; in the assay with CCRF-CEM leukemia, 6.89% (active); with MOLT-4 leukemia, 45.6%; with RPMI-8226 leukemia it was 0.207% (active); in the assay with OVCAR-8 ovarian, 82%. Further, the growth in the assay on OVCAR-5 ovarian is 112%; in the assay on OVCAR-4 ovarian, 103%; in the assay with SK-OV-3 ovarian, 99.6%; in the assay with IGROV1 ovarian, 83.9%; in the assay on OVCAR-3 ovarian, 73.2%; with HS 578T breast it was 109%. Also, the growth in the assay on NCI/ADR-RES ovarian was 90.9%.
On to `CCOc1c(B(O)O)cccc1-c1nc2ccc3[nH]ncc3c2c2c1CCCC2`, for which the growth is 113% in the assay on SK-MEL-2 melanoma; 47.5% with EKVX NSCLC; 62.7% in the assay with SN12C renal; 29.9% with UO-31 renal; 19.7% in the assay on TK-10 renal; 51.1% in the assay on ACHN renal. The growth with CAKI-1 renal was -26.9% (active); in the assay on A498 renal, 61.8%; in the assay on CCRF-CEM leukemia, 44%; with MOLT-4 leukemia it was 28.8%; with RPMI-8226 leukemia, 39.5%; in the assay on OVCAR-8 ovarian, 65%. For the same compound, the growth with OVCAR-5 ovarian was 74.7%; in the assay on OVCAR-4 ovarian, 93.3%; with SK-OV-3 ovarian it was 72%; with IGROV1 ovarian, 77.6%; with OVCAR-3 ovarian, 113%; with HS 578T breast, 34.5%. For the same compound, the growth with NCI/ADR-RES ovarian is 62.7%.

These data come from PubChem BioAssay (NCI).
